In PubChem BioAssay (NCATS):
Records with an inconclusive call do not appear. Calls of active or inactive are those of the source. The call rests on the fitted dose curve; in most records, active means well fitted inhibition curve with a large enough effect; inconclusive means small, poorly fitted or top-dose-only effect; inactive means flat fitted curve, though single readings scatter.

What was measured:
[1] = tested on: CRL-7250; assay: Cytotoxic Profiling of Annotated Libraries Using Quantitative High-Throughput Screening (AID 1296008); details: Five cell lines viability, CellTiter-Glo ATP luminescence, 48-72 h; max response: active compounds read low; on max response: on the % scale 0 is the no-effect control and ±100 the full control effect
Outline: (§1)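 Cells exposed to compounds for 48 or 72 hr at 37 degrees Celsius. Viability read as ATP-coupled luminescence with CellTiter-Glo after 10 min at room temperature.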

[2] = tested on: HEK293; assay: as above; details: Five cell lines viability, CellTiter-Glo ATP luminescence, 48-72 h; max response: active compounds read low
Outline: as §1

[3] = tested on: HaCat; assay: as above; details: Five cell lines viability, CellTiter-Glo ATP luminescence, 48-72 h; max response: active compounds read low
Outline: as §1

[4] = tested on: KB-3-1; assay: as above; details: Five cell lines viability, CellTiter-Glo ATP luminescence, 48-72 h; max response: active compounds read low
Outline: as §1

[5] = tested on: NIH3T3; assay: as above; details: Five cell lines viability, CellTiter-Glo ATP luminescence, 48-72 h; max response: active compounds read low
Outline: as §1

[6] = tested on: HACAT; assay: qHTS assay to identify novel small-molecules to repurpose for Merkel cell carcinoma treatment (AID 1296009); details: MCC and control cell lines, CellTiter-Glo viability, 72 h; at 44.8 µM (top of the series) unless noted
Outline: (§2)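 Cells were treated for 72 hr at 37 degree celsius with compounds in 8- or 11-point dose response. Viability was read by CellTiter-Glo luminescence, normalized to no-cell (cytotoxicity) and DMSO controls.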

[7] = tested on: HEK293T; assay: as above; details: MCC and control cell lines, CellTiter-Glo viability, 72 h; series mostly up to 44.8 µM
Outline: as §2
Further: nearly all actives have a fitted effect of over 60% in size.

COc1cccc(-n2nc(C(=O)O)cc2-c2ccc(C3CCCCC3)c(Cl)c2)c1
inactive: outcome [1] | outcome [2] | outcome [3] | outcome [4] | max response [5] 2.94% | outcome [6] | Potency [7]

CC(=C/C(=O)O)/C=C/[C@]1(O)[C@@]2(C)CO[C@]1(C)C[C@H](O[C@@H]1O[C@H](CO)[C@@H](O)[C@H](O)[C@H]1O)C2
inactive: max response [1] 1.76% | outcome [2] | outcome [3] | max response [4] 0.594% | max response [5] -8.59% | outcome [6] inactive [at 17.4 µM] | Potency [7]

C=CC(C)(C)O[C@@H]1O[C@H](CO[C@@H]2OC[C@](O)(CO)[C@H]2O)[C@@H](O)[C@H](O)[C@H]1O
inactive: max response [1] -2.3% | outcome [2] | outcome [3] | outcome [4] | outcome [5] | outcome [6] | Potency [7]

CC(=O)O[C@H]1C[C@@H]2[C@]3(CC[C@]4(C)[C@@H](C5(C)CCC(C(C)(C)O)O5)[C@@H](O)C[C@@]24C)C[C@@]32CC[C@H](O[C@@H]3OC[C@@H](O)[C@H](O)[C@H]3O)C(C)(C)[C@H]12 (stereo partly specified)
inactive: max response [1] 4.65% | outcome [2] | outcome [3] | outcome [4] | max response [5] 1.48% | outcome [6] inactive [at 17.4 µM] | Potency [7]

C=C1CC[C@H]2[C@@](C)(CCC(O)[C@@]2(C)CO)[C@@H]1C/C=C(/C(=O)O)C(O)CO (stereo partly specified)
inactive: outcome [1] | outcome [2] | outcome [3] | max response [4] 7.71% | outcome [5] | outcome [6] | Potency [7]

CC(C)(O)/C=C1/C(=O)C(C)(C)C(=O)C(C)(C)C1(O)O[C@@H]1O[C@H](COC(=O)c2cc(O)c(O)c(O)c2)[C@@H](O)[C@H](O)[C@H]1O (stereo partly specified)
inactive: max response [1] -11.2% | outcome [2] | outcome [3] | outcome [4] | max response [5] 4.71% | outcome [6] inactive [at 17.4 µM] | Potency [7]

C/C=C1\[C@H](O[C@@H]2O[C@H](CO)[C@@H](O)[C@H](O)[C@H]2O)OC=C(C(=O)OC)[C@H]1CC(=O)OC
inactive: outcome [1] | outcome [2] | outcome [3] | max response [4] 5.8% | outcome [5] | outcome [6] inactive [at 17.4 µM] | Potency [7]

CCCC(N[C@@H](C)C(=O)N1[C@H](C(=O)O)C[C@@H]2CCCC[C@@H]21)C(=O)OCC (stereo partly specified)
inactive: outcome [1] | outcome [2] | outcome [3] | outcome [4] | outcome [5] | outcome [6] | Potency [7]

COc1cc(C(O)C(CO)Oc2ccc(CCCO[C@@H]3O[C@@H](C)[C@H](O)[C@@H](O)[C@H]3O)cc2OC)ccc1O (stereo partly specified)
inactive: outcome [1] | outcome [2] | outcome [3] | outcome [4] | max response [5] -2.23% | outcome [6] inactive [at 17.4 µM] | Potency [7]

CC(=O)[C@@H]1CC[C@]2(C(=O)O)CC[C@]3(C)C(CCC4[C@@]5(C)CC[C@H](O)C(C)(C)C5CC[C@]43C)C12 (stereo partly specified)
inactive: outcome [1] | outcome [2] | outcome [3] | outcome [4] | outcome [5] | outcome [6] inactive [at 17.4 µM] | Potency [7]

CC(C)C1(O[C@@H]2O[C@H](CO)[C@@H](O)[C@H](O)[C@H]2O)CC=C(CO)CC1 (stereo partly specified)
inactive: outcome [1] | outcome [2] | outcome [3] | max response [4] -0.585% | max response [5] 0.631% | outcome [6] | Potency [7]

CC(C)CC(=O)O[C@@H]1OC=C(CO[C@@H]2O[C@H](CO[C@@H]3O[C@H](CO)[C@@H](O)[C@H](O)[C@H]3O)[C@@H](O)[C@H](O)[C@H]2O)[C@H]2C[C@H](O)[C@@H](CO)[C@@H]12
inactive: max response [1] 4.5% | outcome [2] | outcome [3] | outcome [4] | max response [5] 0.598% | outcome [6] inactive [at 17.4 µM] | Potency [7]

CC1=C2[C@@H]([C@H](C)CC[C@H]2/C=C(\C)C(=O)O)[C@H](O)C1
inactive: max response [1] 0.252% | outcome [2] | outcome [3] | max response [4] 3.15% | max response [5] 3.16% | outcome [6] | Potency [7]

CC1CCC2(C(=O)OC3OC(CO)C(O)C(O)C3O)CCC3(C(=O)O)C(=CCC4C5(C)CCC(OC6OC(C)C(O)C(O)C6O)C(C)(C)C5CCC43C)C2C1C (stereo unspecified)
inactive: max response [1] 1.53% | outcome [2] | outcome [3] | outcome [4] | max response [5] 4.68% | outcome [6] inactive [at 17.4 µM] | Potency [7]

COc1cc(COC2OC(CO)C(O)C(O)C2O)cc(OC)c1O (stereo unspecified)
inactive: outcome [1] | outcome [2] | outcome [3] | outcome [4] | outcome [5] | outcome [6] | Potency [7]

O=C(NN1CCCCC1)c1nn(-c2ccc(Cl)cc2Cl)c(-c2ccc(C#Cc3ccc(C(F)(F)F)cc3)s2)c1CNS(=O)(=O)N1CCCC1
inactive: max response [1] -7.83% | outcome [2] | outcome [3] | max response [4] 4.58% | outcome [5] | outcome [6] | Potency [7]

COc1cc([C@H]2OC[C@@H]3[C@@H](c4ccc(O[C@@H]5O[C@H](CO)[C@@H](O)[C@H](O)[C@H]5O)c(OC)c4)OC[C@]23O)ccc1O
inactive: max response [1] -6.95% | outcome [2] | outcome [3] | max response [4] 3.2% | outcome [5] | outcome [6] inactive [at 17.4 µM] | Potency [7]

CC1CCC2(O1)C(C)(C)CC(O[C@@H]1O[C@H](CO[C@@H]3OC[C@](O)(CO)[C@H]3O)[C@@H](O)[C@H](O)[C@H]1O)CC2(C)O (stereo partly specified)
inactive: max response [1] -0.207% | outcome [2] | outcome [3] | outcome [4] | outcome [5] | outcome [6] inactive [at 17.4 µM] | Potency [7]
